From PubChem BioAssay
Compounds with a hit are over-represented: about 19% of the library has one in this group of screens.
TDP1 cell noCPT: qHTS for Inhibitors of human tyrosyl-DNA phosphodiesterase 1 (TDP1): qHTS in cells in absence of CPT. DT40 Tdp1-/- hTDP1 cells, no CPT, ATP luminescence, 48 h. Potency, µM (series often up to 46.2 µM), for inactives: top-dose activity change, negative = growth inhibition, hits mostly inhibitors. actives 15% (n = 420,000). AID 686978, 2013; further: nearly all actives have a fitted effect of over 55% in size
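Cells were dispensed at 400 per well, compounds added by pin tool, plates incubated ≥48 hr at 37 °C, then CellTiter-Glo added for 30 min at room temperature before luminescence reading. Line: DT40 Tdp1-/- complemented with hTDP1; camptothecin omitted.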
HT1080 IDH1KD tx: kills HT-1080 cells with IDH1 knockdown; Potency, µM (top dose mostly 46.1 µM), without a hit: at the highest dose activity, negative = toxicity, most hits filed as cytotoxic; actives 2% (n = 360,000); HT-1080 IDH1 knockdown viability, ATP luminescence, 48 h;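 further: 0% = DMSO wells and -100% = cell-free medium wells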
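Using the IDH1-knockdown HT-1080 line run in the same batch and compound series as the NT line, viability after 48 h at 37 °C was determined by CellTiter-Glo luminescence and expressed as % activity.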
TDP1 cell CPT: growth inhibition of DT40 Tdp1-/-;hTDP1 cells with camptothecin (screen for TDP1 inhibitors) | chicken DT40 Tdp1-/-;hTDP1 cells + 20 nM CPT, ATP luminescence, 48 h | Potency, µM (highest dose often 46.2 µM), for inactives: at the top dose activity change, negative = growth inhibition, hits mostly inhibitors | actives 12% (n = 420,000); further: nearly all actives have a fitted effect of over 55% in size
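Chicken DT40 Tdp1-/- cells stably complemented with human TDP1 were seeded at 400 cells/well in medium containing 20 nM camptothecin, exposed to pin-transferred compounds, and grown at 37 °C for at least 48 hr. Viability was read as ATP luminescence.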
HT1080NT lethal: kills 2HG-producing HT-1080-NT fibrosarcoma cells. Potency, µM (series often up to 46.1 µM), inactives show top-dose activity, negative = less viability, actives largely listed as cytotoxic. actives 1.6% (n = 360,000). HT-1080-NT fibrosarcoma viability, CellTiter-Glo ATP luminescence, 48 h. AID 686970;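 further: NT is the 2HG producing partner of a matched IDH1 knockdown line; 0% = DMSO-treated cells and -100% = media-only wells without cells; nearly all actives have a fitted effect of over 55% in size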
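HT-1080-NT; 750 cells/well; 5% FBS RPMI; 48 h compound, 37 degrees C; CellTiter-Glo luminescence; curve fitting and curve-class assignment.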
KB-3-1 cytotox: KB-3-1 parental cell cytotoxicity; KB-3-1 viability, CellTiter-Glo ATP luminescence, 72 h; actives 1.4% (n = 400,000); Potency, µM (doses to about 46.1 µM), hits mostly cytotoxic; further: nearly all actives have a fitted effect of over 60% in size
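KB-3-1 cells, DMEM (no phenol red) + 10% FBS; compound by pin transfer, 72 h, 37 °C. Readout: CellTiter-Glo luminescence after 10 min. Data normalized, curve-fitted.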
KB-V1 MDR tox: kills drug-selected multidrug resistant KB-V1 cells. KB-V1 MDR cells viability, CellTiter-Glo, 72 h. Potency, µM (highest dose often 46.1 µM), usual class: cytotoxic. actives 3.4% (n = 400,000); further: nearly all actives have a fitted effect of over 60% in size
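qHTS viability screen in drug-selected KB-V1 MDR cells: 72 h compound treatment at 37 degrees C, ATP luminescence end point.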
Active calls of the source: *; [ ] = remark or other dose. The call rests on the fitted dose curve; in most records, active means well fitted curve in the direction sought with a large enough effect; inconclusive means small, poorly fitted or top-dose-only effect, or another doubt; inactive means no such curve, though single readings can be large; an effect the other way counts as inactive or inconclusive. Unless noted, on the % scale 0 is the no-effect control and ±100 the full control effect; potency means the concentration at half of the fitted maximal effect.

How did Cc1ccc(C)c(N2CCN(C(=O)c3ccc4c(=O)n5c(nc4c3)CCCCC5)CC2)c1 do in these assays?
TDP1 cell noCPT: 16µM*; HT1080 IDH1KD tx: -14%; TDP1 cell CPT: 16µM*; HT1080NT lethal: -17%; KB-3-1 cytotox: inconclusive; KB-V1 MDR tox: inactive

What do the screens show for `COc1cc(N=c2ssnc2Cl)c(OC)cc1Cl`?
TDP1 cell noCPT: 2.6µM*; HT1080 IDH1KD tx: -1%; TDP1 cell CPT: 2.6µM*; HT1080NT lethal: inconclusive; KB-3-1 cytotox: inactive; KB-V1 MDR tox: inactive

Results for C=CCC1(CC=C)CCCN1C(=O)c1cc(COc2ccccc2SC)on1 ?
TDP1 cell noCPT: 21µM*; HT1080 IDH1KD tx: -16%; TDP1 cell CPT: inconclusive; HT1080NT lethal: -6%

What do the screens show for `CCOc1ccccc1NC(=O)CCCNC(=O)c1ccc(Cl)cc1`?
TDP1 cell noCPT: -16%; HT1080 IDH1KD tx: -2%; TDP1 cell CPT: 7%; HT1080NT lethal: -1%; KB-3-1 cytotox: inactive; KB-V1 MDR tox: inconclusive

How did CCOC(=O)c1c(C)[nH]c(CCC(=O)NCc2cccc(C)c2)c1C do in these assays?
TDP1 cell noCPT: 16µM*; TDP1 cell CPT: inconclusive

How did CCN(CC)Cc1c(O)ccc2c(=O)c(-c3ccc4c(c3)OCCO4)coc12 do in these assays?
TDP1 cell noCPT: 10µM*; HT1080 IDH1KD tx: -8%; TDP1 cell CPT: 3.3µM*; HT1080NT lethal: -6%; KB-3-1 cytotox: inactive; KB-V1 MDR tox: inactive

Results for Cc1cccc(-n2nnc(C(=O)Nc3ccc(F)cc3)c2N)c1 ?
TDP1 cell noCPT: inconclusive; HT1080 IDH1KD tx: -8%; TDP1 cell CPT: inconclusive; HT1080NT lethal: 4%; KB-3-1 cytotox: inactive; KB-V1 MDR tox: inconclusive

Results for CCn1nc(-c2ccccc2)c(-c2ccccc2)c(C(=O)Nc2ccccc2C#N)c1=O ?
TDP1 cell noCPT: 12µM*; TDP1 cell CPT: 18µM*

Results for OC1(C#Cc2c(-c3ccsc3)oc3ccc(N4CCOCC4)cc23)CCCCC1 ?
TDP1 cell noCPT: inconclusive; HT1080 IDH1KD tx: inconclusive; TDP1 cell CPT: inconclusive; HT1080NT lethal: inconclusive; KB-3-1 cytotox: inconclusive; KB-V1 MDR tox: inactive

Results for CCC1=NN(S(=O)(=O)c2ccc(C)cc2)C(O)(C(F)(F)F)C1 (stereo not drawn) ?
TDP1 cell noCPT: 2%; HT1080 IDH1KD tx: 25%; TDP1 cell CPT: 5%; HT1080NT lethal: inconclusive; KB-3-1 cytotox: inactive; KB-V1 MDR tox: inactive

What do the screens show for `O=C(Nc1ccc2nc(SCC(=O)N3CCCC3)sc2c1)c1ccccc1F`?
TDP1 cell noCPT: 16µM*; TDP1 cell CPT: 16µM*

What do the screens show for `COc1cccc(NC(=O)CSc2nc3n[nH]c(C)c3c(=N)n2-c2cccc(OC)c2)c1`?
TDP1 cell noCPT: 21µM*; HT1080 IDH1KD tx: -10%[9.24 µM]; TDP1 cell CPT: 23µM*; HT1080NT lethal: inconclusive; KB-3-1 cytotox: inactive; KB-V1 MDR tox: inactive

Results for CC(C)N=c1scc(-c2ccco2)n1/N=C/c1ccc(O)c(O)c1 ?
TDP1 cell noCPT: 1.5µM*; HT1080 IDH1KD tx: -22%; TDP1 cell CPT: 1.6µM*; HT1080NT lethal: -9%; KB-3-1 cytotox: inactive; KB-V1 MDR tox: inconclusive

Results for CCN(Cc1ccccc1)S(=O)(=O)c1c(C)[nH]c(C)c1C(=O)N1CCCC1 ?
TDP1 cell noCPT: -8%; HT1080 IDH1KD tx: -11%; TDP1 cell CPT: -4%; HT1080NT lethal: -2%; KB-3-1 cytotox: inconclusive; KB-V1 MDR tox: inactive

Results for CCN(CC)CCC(=O)Nc1cccc2c1C(=O)c1ccccc1C2=O ?
TDP1 cell noCPT: 10µM*; HT1080 IDH1KD tx: 15µM*; TDP1 cell CPT: 12µM*; HT1080NT lethal: 18µM*; KB-3-1 cytotox: inconclusive; KB-V1 MDR tox: 18µM*

What do the screens show for `O=C(CCn1c(=O)[nH]c2ccccc2c1=O)N1CCN(c2cccc(C(F)(F)F)c2)CC1`?
TDP1 cell noCPT: 18µM*; HT1080 IDH1KD tx: -3%; TDP1 cell CPT: 16µM*; HT1080NT lethal: -1%; KB-3-1 cytotox: inactive; KB-V1 MDR tox: inactive

What do the screens show for `CCc1cccc(CC)c1NC(=O)/C(C#N)=C/c1ccccc1C(F)(F)F`?
TDP1 cell noCPT: 21µM*; HT1080 IDH1KD tx: inconclusive; TDP1 cell CPT: inconclusive; HT1080NT lethal: 23µM*; KB-3-1 cytotox: inconclusive; KB-V1 MDR tox: inconclusive

What do the screens show for `CC(C)Oc1ccc(-c2nc(-c3cccnc3)no2)cc1`?
TDP1 cell noCPT: inconclusive; TDP1 cell CPT: inconclusive; KB-3-1 cytotox: inactive; KB-V1 MDR tox: inactive

Results for CCOc1ncccc1C(=O)Nc1cccc(S(=O)(=O)NC2=NCCC2)c1 ?
TDP1 cell noCPT: -4%; HT1080 IDH1KD tx: -2%; TDP1 cell CPT: -10%; HT1080NT lethal: -7%[9.24 µM]; KB-3-1 cytotox: inactive; KB-V1 MDR tox: inactive

How did Cc1cc(C(=O)N/N=C/c2ccc(OC(=O)c3ccccc3Br)cc2)n[nH]1 do in these assays?
TDP1 cell noCPT: inconclusive; HT1080 IDH1KD tx: -13%; TDP1 cell CPT: inconclusive; HT1080NT lethal: -17%; KB-3-1 cytotox: inactive; KB-V1 MDR tox: inactive

Results for N#CCCn1c(=O)c(-c2ccc(F)cc2)nc2cnc(Oc3cccc(Cl)c3)nc21 ?
TDP1 cell noCPT: 0%; TDP1 cell CPT: 6%

How did CC(C)c1nnc(NC(=O)CCC(=O)NC2CCCCC2)s1 do in these assays?
TDP1 cell noCPT: -11%; HT1080 IDH1KD tx: 1%; TDP1 cell CPT: 2%; HT1080NT lethal: -4%; KB-3-1 cytotox: inactive; KB-V1 MDR tox: inactive

Results for CC(=O)N1CCN(S(=O)(=O)c2cccc(C(=O)OCC(=O)N3CC(=O)Nc4ccccc43)c2)CC1 ?
TDP1 cell noCPT: -18%; HT1080 IDH1KD tx: -3%; TDP1 cell CPT: 8%; HT1080NT lethal: -1%; KB-3-1 cytotox: inactive; KB-V1 MDR tox: inactive

How did COc1ccc(/C=C\C(=O)Nc2ccccc2C(=O)O)cc1OC do in these assays?
TDP1 cell noCPT: 13µM*; TDP1 cell CPT: 13µM*
